# Measured values as given in PubChem BioAssay AID1345085 (National Center for Advancing Translational Sciences (NCATS), 2018).
# Results filed as inconclusive are left out. A call without a number means that no potency is given here. Active and inactive are the calls of the source. Calls follow the shape of the dose curve; as a rule, active = well fitted cell-killing curve with a large enough effect; inconclusive = small, poorly fitted or top-dose-only effect, or effect the other way; inactive = no such curve, though single readings can be large or run the other way.
# Tested on: CAOV3
# Experiment: Confirmatory qHTS for gynecologic anti-cancer compounds from libraries of approved drugs and bioactive compounds; also: nearly all actives have a fitted effect of over 55% in size
# Details: gynecologic cancer cell panel viability, ATPlite luminescence, 48 h; series mostly up to 57.6 µM
# Excerpt: National Center for Advancing Translational Sciences [NCATS] Assay Overview: Chemotherapeutic drug responses vary from cancer to cancer and from patient to patient. These variations could be caused by a number of factors including patient genomic background, tumor mutations, tumor heterogeneity, and aspects of drug treatment. Chemotherapeutic drug resistance is also a common issue and can lead to ineffective treatment and patient death. Here we have profiled the cell killing effects of thousands of compounds to characterize the responses in three gynecological cancers, identify cancer-selective compounds, and understand the diversity of responses to these compounds from pan-cancer suppressors to single cell line selective compounds. In this assay, we screened a 7,914 compound drug library that included approved drug and bioactive compounds in six ovarian, three cervical, and two placental cancer cell lines using the ATPlite assay for cell viability. ATPlite is a luminescence based assay reliant on the conversion of a luciferase substrate to light in the presence of ATP. As a cytotoxic compound will suppress growth and decrease the number of cells, the concentration of ATP will decrease, and less light signal will be detected in the well. Hits were selected from the primary screen for follow-up confirmation. For the confirmation screens, the ovarian cancer cell lines included CAOV-3, SK-OV-3, SW 626, ES-2, PA-1, and TOV-21G. The cervical cancer cell lines included HeLa, Ca Ski, and C-33 A. The placental cancer cell lines included JEG-3 and JAR. HEK 293T cells were used as the control cell line to determine the selectivity index. The ATPlite assay was used to determine the IC50 values.
# Assay Protocol Summary: 1,000 cells in 4 uL of media were dispensed into white, solid bottom 1536-well plates using a Multidrop Combi (Thermo Scientific). The Assay plates were incubated for 16 hours at 37 C with 5% CO2 in assay plates, followed by the addition of 23 nL of DMSO or drug dissolved in DMSO. . Each compound was assayed in 11 concentrations (1:3 dilution) from 57.5 uM to 0.977 nM, using the automated Wako 1536 Pin Tool workstation and incubated at 37 C with 5% CO2 48 hours. 4 uL of ATPlite, the ATP monitoring reagent, was then added to the each well of the assay plates using the Multidrop Combi reagent dispenser followed by incubation for 15 minutes at room temperature. The resulting luminescence was measured using the ViewLux plate reader.
# Potency is read from the fitted curve at half-maximal effect.
row,SMILES,Potency
1,CCOc1ccccc1-n1c(C(C)N2CCN(C(=O)COc3ccc(Cl)cc3)CC2)nc2ccccc2c1=O (centres undefined),inactive
2,O=C(O)Cc1ccccc1,inactive
3,CCN1CCN(C(=O)Cc2ccc(Nc3ncc(F)c(Nc4ccc(C(=O)Nc5ccccc5Cl)cc4)n3)cc2)CC1,inactive
4,CCC(=O)O[C@H]1CC[C@H]2[C@@H]3CCC4=CC(=O)CC[C@]4(C)[C@H]3CC[C@]12C,inactive
5,CCNC(=O)C[C@@H]1N=C(c2ccc(Cl)cc2)c2cc(OC)ccc2-n2c(C)nnc21,1220 nM (active)
6,C[C@]12CC[C@H]3[C@@H](CCC4=CC(=O)CC[C@@H]43)[C@@H]1CC[C@@H]2OC(=O)CCc1ccccc1,inactive
7,C[C@H]1CCC/C=C/C2C[C@H](O)C[C@H]2[C@H](O)/C=C/C(=O)O1 (some centres undefined),306 nM (active)
8,C=C(C)[C@H]1Cc2c(ccc3c2O[C@@H]2COc4cc(OC)c(OC)cc4[C@@H]2C3=O)O1,inactive
9,C/C=C(/C)C(=O)O[C@H]1C(C)=C2[C@H]([C@@H]1OC(=O)CCCCCCC)[C@@](C)(OC(C)=O)C[C@H](OC(=O)CCC)[C@@]1(O)[C@H]2OC(=O)[C@@]1(C)O,9680 nM (active)
